Source: PubChem
SIRT5 inh: sirtuin-5 (human) deacylase inhibition | Q9NXA8 | Purified SirT5, succinyl-peptide AMC, trypsin-coupled fluorescence | inhibition, % at 15 µM | hit rate 1.1% among 330,000; in the data active = inhibition above about 15%; inconclusive = no clear call, values can overlap the other calls
Target sequence (Q9NXA8 whole entry, looked up): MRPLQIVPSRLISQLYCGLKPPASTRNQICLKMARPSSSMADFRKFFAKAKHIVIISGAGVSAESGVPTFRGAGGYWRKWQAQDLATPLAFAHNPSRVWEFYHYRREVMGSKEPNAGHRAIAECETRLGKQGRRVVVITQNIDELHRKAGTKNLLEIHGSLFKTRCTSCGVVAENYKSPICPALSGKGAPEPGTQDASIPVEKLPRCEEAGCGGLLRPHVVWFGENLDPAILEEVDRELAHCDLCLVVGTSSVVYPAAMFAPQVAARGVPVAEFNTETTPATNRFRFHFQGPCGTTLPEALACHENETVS
FGF22 binding: binders of recombinant human FGF22 by thermal shift; activity (Tm shift, normalised), % at 9.99 µM; SYPRO orange fluorescence; percent of sucrose octasulfate shift, DMSO zero; hit rate 1.5% among 340,000;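 active = mean Tm shift, scaled 0 neutral to 100 positive control, at about 1.3% or above, every replicate too, limit read from the data; inconclusive = no clear call, values can overlap the other calls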
Target sequence (Q9HCT0 whole entry, looked up): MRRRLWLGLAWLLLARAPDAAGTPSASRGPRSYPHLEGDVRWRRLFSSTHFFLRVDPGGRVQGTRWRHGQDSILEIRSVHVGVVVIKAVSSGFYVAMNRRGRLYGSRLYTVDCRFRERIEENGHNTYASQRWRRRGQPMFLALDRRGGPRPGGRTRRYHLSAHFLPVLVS
PglD DTNB: blocks C. jejuni PglD acetyltransferase activity; purified PglD enzyme, DTNB colorimetric CoA detection; inhibition, % at 12.5 µM; hit rate 0.098% among 360,000; AID 602405; in the data active = inhibition above about 16%, passing the limit was not always enough; inconclusive = no clear call, values can overlap the other calls
Active calls of the source: *; ? = inconclusive; . = no result given. Most compounds without a hit are left out; they make up all but 2.8% or so of the library.

SMILES	SIRT5 inh	FGF22 binding	PglD DTNB
C[C@@H]1CCCCO[C@H](CN(C)CC2CCCCC2)[C@H](C)CN([C@H](C)CO)C(=O)c2cc(NC(=O)Nc3ccc(C(F)(F)F)cc3)ccc2O1	100*	-2	1
COc1ccc(CN(C)C[C@H]2OCCCC[C@@H](C)Oc3ccc(NC(=O)Nc4ccc(F)cc4)cc3C(=O)N([C@@H](C)CO)C[C@@H]2C)cc1	100*	-1	15
COc1ccc2c3c([nH]c2c1)[C@H](CO)N(CC1CC1)CC31CN(C(=O)c2cccc(F)c2)C1	.	0	.
C[C@@H]1CCCCO[C@@H](CN(C)C(=O)C2CCCCC2)[C@H](C)CN([C@@H](C)CO)C(=O)c2cc(NC(=O)Nc3ccc(F)cc3)ccc2O1	19*	0	4
COc1ccc(NC(=O)Nc2ccc3c(c2)C(=O)N([C@H](C)CO)C[C@H](C)[C@@H](CN(C)CC2CCCCC2)OCCCC[C@@H](C)O3)cc1	3	0	-4
C[C@H](CO)N1C[C@H](C)[C@H](CN(C)CC2CCCCC2)OCCCC[C@H](C)Oc2ccc(NC(=O)CCCCCC(=O)Nc3ccccc3N)cc2C1=O	-1	1	1
COc1ccc(NC(=O)Nc2ccc3c(c2)C(=O)N([C@@H](C)CO)C[C@H](C)[C@H](CN(C)C(=O)c2ccccc2)OCCCC[C@H](C)O3)cc1	2	1.4*	0
O=S(=O)(c1ccc(-c2ccccc2)cc1)N1CCN(Cc2ccc(OCCO)cc2)CC1	9	0	-3
COc1ccc(NC(=O)Nc2ccc3c(c2)C(=O)N([C@@H](C)CO)C[C@@H](C)[C@@H](CN(C)CC2CCCCC2)OCCCC[C@H](C)O3)cc1	-2	1.3*	-2
CCC(=O)N1CC2(C1)[C@H](c1ccc(-c3cccc(F)c3)cc1)[C@@H](CO)N2CC1CC1	-2	1	.
C[C@@H]1CCCCO[C@@H](CN(C)C(=O)Nc2ccc(F)cc2)[C@@H](C)CN([C@@H](C)CO)C(=O)c2cc(NC(=O)Nc3ccc(F)cc3)ccc2O1	3	0	-4
COc1ccc(NC(=O)Nc2ccc3c(c2)C(=O)N([C@H](C)CO)C[C@H](C)[C@H](CN(C)C(=O)Nc2cccc4ccccc24)OCCCC[C@H](C)O3)cc1	14	0	0
C[C@@H]1CN([C@H](C)CO)C(=O)c2cc(NC(=O)Nc3ccc4c(c3)OCO4)ccc2O[C@@H](C)CCCCO[C@@H]1CN(C)C(=O)C1CCCCC1	9	0	-2
C[C@@H]1CCCCO[C@@H](CN(C)C(=O)Nc2ccc(F)cc2)[C@H](C)CN([C@@H](C)CO)C(=O)c2cc(NC(=O)Nc3ccc(C(F)(F)F)cc3)ccc2O1	2	1.4*	-1
COc1ccc(CN(C)C[C@@H]2OCCCC[C@H](C)Oc3ccc(NC(=O)Nc4ccc(F)cc4)cc3C(=O)N([C@H](C)CO)C[C@@H]2C)cc1	1	0	12
C[C@@H]1CCCCO[C@@H](CN(C)C(=O)Cc2ccccc2)[C@@H](C)CN([C@@H](C)CO)C(=O)c2cc(NC(=O)Nc3ccc(F)cc3)ccc2O1	32*	-1	0
C[C@@H]1CCCCO[C@@H](CN(C)CC2CCCCC2)[C@H](C)CN([C@H](C)CO)C(=O)c2cc(NC(=O)CCCCCC(=O)Nc3ccccc3N)ccc2O1	20*	0	-1
COc1ccc(NC(=O)Nc2ccc3c(c2)C(=O)N([C@@H](C)CO)C[C@@H](C)[C@H](CN(C)C(=O)Nc2ccc(C(F)(F)F)cc2)OCCCC[C@@H](C)O3)cc1	18*	1.2*	-2
CC(C)NC(=O)N(C)C[C@@H]1Oc2ccc(NC(=O)Cc3ccccc3)cc2CC(=O)N([C@@H](C)CO)C[C@@H]1C	-2	0	-3
C[C@@H]1CCCCO[C@@H](CN(C)CC2CCCCC2)[C@H](C)CN([C@@H](C)CO)C(=O)c2cc(NC(=O)Nc3ccc4c(c3)OCO4)ccc2O1	2	1.4*	4
C[C@H](CO)N1C[C@H](C)[C@@H](CN(C)C(=O)Nc2cccc3ccccc23)OCCCC[C@H](C)Oc2ccc(NC(=O)Nc3ccc4c(c3)OCO4)cc2C1=O	5	1.7*	-1
C[C@@H]1CCCCO[C@@H](CN(C)C(=O)Nc2ccc3c(c2)OCO3)[C@@H](C)CN([C@H](C)CO)C(=O)c2cc(NC(=O)Nc3ccc4c(c3)OCO4)ccc2O1	17*	0	-1
C[C@@H]1CCCCO[C@H](CN(C)C(=O)Nc2ccc(C(F)(F)F)cc2)[C@H](C)CN([C@@H](C)CO)C(=O)c2cc(NC(=O)Nc3ccc4c(c3)OCO4)ccc2O1	15*	0	3
COc1ccc(NC(=O)N(C)C[C@H]2OCCCC[C@@H](C)Oc3ccc(NC(=O)Cc4ccccc4)cc3C(=O)N([C@H](C)CO)C[C@@H]2C)cc1	19*	0	0
COc1ccc(NC(=O)Nc2ccc3c(c2)C(=O)N([C@@H](C)CO)C[C@@H](C)[C@H](CN(C)C(=O)Nc2cccc4ccccc24)OCCCC[C@H](C)O3)cc1	20*	0	1
SMILES	SIRT5 inh	FGF22 binding	PglD DTNB
C[C@@H]1CCCCO[C@H](CN(C)CC2CCCCC2)[C@H](C)CN([C@H](C)CO)C(=O)c2cc(NC(=O)Nc3ccc4c(c3)OCO4)ccc2O1	1	0	5
CCc1cnc(N2[C@H](C#N)[C@H](c3ccc(C#CC(C)C)cc3)[C@H]2CO)s1	1	0	3
O=C(c1cccc(F)c1)N1CC2(C1)[C@@H](c1ccccc1)[C@@H](CO)N2C(=O)C1CC1	0	0	.
O=C(NC[C@H]1CC[C@@H]2[C@@H](CN2S(=O)(=O)c2ccccc2[N+](=O)[O-])O1)C1CC1	-4	.	.
C[C@H](CO)N1C[C@H](C)[C@@H](CN(C)C(=O)C2CCCCC2)OCCCC[C@H](C)Oc2ccc(NC(=O)Nc3ccc4c(c3)OCO4)cc2C1=O	16*	0	5
CC(C)CC#Cc1ccc2c(c1)O[C@H](CN(C)CC1CCOCC1)[C@H](C)CN([C@@H](C)CO)S2(=O)=O	?	0	1
C[C@@H]1CCCCO[C@@H](CN(C)C(=O)Nc2ccc(C(F)(F)F)cc2)[C@@H](C)CN([C@H](C)CO)C(=O)c2cc(NC(=O)Nc3ccc4c(c3)OCO4)ccc2O1	1	0	.
C[C@@H]1CN([C@@H](C)CO)C(=O)c2cc(NC(=O)C3CCCCC3)ccc2O[C@@H](C)CCCCO[C@H]1CN(C)C(=O)c1ccccc1	-3	29*	-1
C[C@@H]1CN([C@@H](C)CO)C(=O)c2cc(NC(=O)Nc3cccc4ccccc34)ccc2O[C@@H](C)CCCCO[C@@H]1CN(C)CC1CCCCC1	3	1	8
C[C@H]1CCCCO[C@H](CN(C)C(=O)Nc2ccc(C(F)(F)F)cc2)[C@@H](C)CN([C@@H](C)CO)C(=O)c2cc(NC(=O)Nc3ccc(F)cc3)ccc2O1	17*	0	1
C[C@@H]1CN([C@@H](C)CO)C(=O)c2cc(NC(=O)Nc3ccc(C(F)(F)F)cc3)ccc2O[C@@H](C)CCCCO[C@@H]1CN(C)CC1CCCCC1	-4	-1	-1
C[C@@H]1CCCCO[C@@H](CN(C)CC2CCCCC2)[C@H](C)CN([C@H](C)CO)C(=O)c2cc(NC(=O)Nc3cccc4ccccc34)ccc2O1	6	1.3*	10
